The list is not random: actives were taken first. Their share in the collection is about 0.64%.
PDI inh = inhibitors of human protein disulfide isomerase; inhibition, % at 10 µM; P07237; PDI insulin aggregation turbidity, A650, 90 min; 350,000 compounds, 0.052% hits;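 active = mean inhibition across replicates of 30% or more, whatever share of single replicates reach that level; inconclusive = mean inhibition below 30% while every single replicate reaches 30%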
Vif imaging = blocks HIV Vif function. HEK293T cells, Vif self-association by quenched fluorescence, imaging, 24 h. inhibition, % at 7.49 µM. 340,000 compounds, 0.35% hits. AID 602346; in the data active = inhibition above about 50%, passing the limit was not always enough; inconclusive = no clear call, values can overlap the other calls; inactive = below about 31%
AI-2 QS modul = Vibrio harveyi AI-2 quorum sensing modulation. Vibrio harveyi JMH597 AI-2 luminescence/OD600 ratio, 9 h; hits give low values; strain lacks LuxN and CqsS sensors; 0 = neutral-control median. activity change, % at 7.5 µM. 300,000 compounds, 0.4% hits; in the data active = activity change below about -75%, passing the limit was not always enough; inconclusive = no clear call, values can overlap the other calls;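 also: luminescence divided by OD600 gain over 9 h not by final OD600 alone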
PvdQ acylase = blocks Pseudomonas aeruginosa PvdQ acylase activity; purified PvdQ acylase, fluorescence plate reader; inhibition, % at 10 µM; 340,000 compounds, 0.063% hits; AID 488965; in the data active = inhibition above about 30%, passing the limit was not always enough; inconclusive = no clear call, values can overlap the other calls;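 also: 0% = vehicle neutral wells and 100% = reference inhibitor wells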
ERp5 block = ERp5 (human) disulfide isomerase inhibition; Q15084; ERp5 insulin aggregation, absorbance 650 nm, 90 min; inhibition, % at 9.99 µM; 350,000 compounds, 0.05% hits; AID 651711;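 active = mean replicate inhibition above about 25%, with every replicate also reaching it, limit read from the data, passing the limit was not always enough; inconclusive = only one of those two criteria met; inactive = neither criterion met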
Target sequence (Q15084 whole entry, looked up): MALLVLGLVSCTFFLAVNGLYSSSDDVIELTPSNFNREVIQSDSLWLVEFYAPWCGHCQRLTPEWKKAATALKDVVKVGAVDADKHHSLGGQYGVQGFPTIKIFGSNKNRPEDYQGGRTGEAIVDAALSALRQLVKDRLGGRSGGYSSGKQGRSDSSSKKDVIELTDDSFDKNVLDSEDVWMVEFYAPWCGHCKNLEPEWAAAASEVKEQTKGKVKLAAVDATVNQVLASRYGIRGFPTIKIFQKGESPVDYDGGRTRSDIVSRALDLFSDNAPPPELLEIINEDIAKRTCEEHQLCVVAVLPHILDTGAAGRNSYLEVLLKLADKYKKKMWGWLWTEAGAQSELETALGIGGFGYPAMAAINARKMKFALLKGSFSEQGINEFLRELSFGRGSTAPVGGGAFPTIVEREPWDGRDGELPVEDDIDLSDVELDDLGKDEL
Numbers without * were called inactive; ? = inconclusive; / = not tested or not shown.

SMILES | PDI inh | Vif imaging | AI-2 QS modul | PvdQ acylase | ERp5 block
COc1ccc(CC(=O)Nc2cc(C)ccc2O)cc1OC | -3.0 | 2.6 | -78.0* | -8.1 | 5.9
COc1ccc(NC(=O)COC(=O)c2ccc([N+](=O)[O-])o2)cc1Cl | 0.6 | -0.4 | -89.1* | -0.6 | -27.3
Cc1ncc(CN2CCN(Cc3ccc(F)cc3)C(CCO)C2)s1 (stereo not given) | -1.1 | 0.4 | 24.9 | 39.1* | 1.1
Cc1cccnc1NC(=O)c1ccc([N+](=O)[O-])o1 | 3.9 | 4.1 | 4.6 | -15.4 | /
O=C(Nc1ccn(Cc2ccc(Cl)cc2)n1)c1ccccc1 | -4.2 | -3.8 | -87.4* | 6.3 | -12.6
CC(NC(=O)C1CCN(CCOc2ccc(Cl)cc2)CC1)c1cccc2ccccc12 (stereo not given) | 1.9 | 66.0* | / | / | -4.3
CC(C)NC(=O)N(C)C[C@@H]1Oc2ncc(-c3cc4ccccc4o3)cc2C(=O)N([C@H](C)CO)C[C@@H]1C | / | / | / | / | 28.4*
COc1ccc(C2=Nn3c(nnc3-c3ccccc3OC)SC2)cc1OC | 2.4 | 55.0* | 23.5 | 5.3 | /
COc1cccc(C(=O)Nc2nnc(C3CCCO3)s2)c1 (stereo not given) | 1.6 | -2.2 | -78.2* | -0.5 | /
c1ccc(Cn2nnc3c(Nc4ccc5c(c4)OCO5)nc(C4CC4)nc32)cc1 | 65.7* | -10.7 | 11.7 | -9.8 | /
C/C=C/c1ccc2c(c1)O[C@@H](CN(C)Cc1cccnc1)[C@@H](C)CN([C@H](C)CO)S2(=O)=O | / | / | / | / | -0.4
Oc1ccc(-c2cnc(-c3ccc(O)cc3)nc2)cc1 | -9.9 | 35.6 | -7.0 | -6.4 | -2.0
COc1ccc(C(=O)c2coc3c2C(=O)C(=O)c2ccccc2-3)cc1 | 12.6 | -5.0 | -91.6* | -7.0 | /
COc1cccc(C(C)(O)c2nc(-c3ccccc3OC)cs2)c1 (stereo not given) | 4.5 | 57.0* | / | / | -0.8
CCc1c(C)n([O-])c2c([n+]1=O)CCC2 | 46.1* | / | -0.9 | 1.0 | /
Cc1onc(-c2ccccc2Cl)c1C(=O)N1CCN(C)CC1 | 5.1 | 50.7* | 21.5 | -5.7 | 1.7
CNc1nc2cc([N+](=O)[O-])c([N+](=O)[O-])cc2nc1NC | 1.1 | -28.8 | 28.1 | 3.5 | ?
CO[C@H]1CN(C)C(=O)c2cc(NC(=O)Nc3cc(F)ccc3F)ccc2OC[C@H](C)N(C(=O)c2cnccn2)C[C@H]1C | / | / | / | / | 0.3
C[C@@H]1CN([C@@H](C)CO)C(=O)c2cccc(NS(=O)(=O)c3ccc(Cl)cc3)c2O[C@H]1CN(C)Cc1ccncc1 | / | / | / | / | -0.2
COc1ccccc1C(O)(C(=O)NNc1ccccc1C)c1ccccc1OC | -6.2 | -1.0 | 9.1 | 1.2 | 0.6
Cc1noc(C)c1NC(=O)N(C)C[C@@H]1Oc2c(NS(=O)(=O)c3ccc(Cl)cc3)cccc2C(=O)N([C@@H](C)CO)C[C@H]1C | / | / | / | / | 13.1
CN(C)c1nc(C=C(C#N)C#N)c(Cl)n1-c1ccc(F)cc1 | -4.9 | 105.4* | 23.2 | 0.1 | -2.0
CCCCn1c(SCC(=O)Nc2nnc(C(C)C)s2)nc2c1c(=O)n(C)c(=O)n2C | -26.3 | 52.0* | 4.1 | -17.4 | /
CO/N=C/c1ccc(Sc2ccc(C)cc2)c([N+](=O)[O-])c1 | -2.5 | 18.5 | 20.7 | -9.0 | /
COc1cc(C2C3=C(COC3=O)Oc3cc4c(cc32)OCO4)cc(OC)c1O (stereo not given) | 3.6 | 60.2* | / | -3.9 | 4.8
SMILES | PDI inh | Vif imaging | AI-2 QS modul | PvdQ acylase | ERp5 block
COc1ccc(C(=O)OCC(=O)c2c[nH]c3ccccc23)cc1OC | -0.2 | 0.8 | / | -12.9 | -0.8
Cc1ccc(Sc2ccc(N)cc2C#N)cc1 | -6.0 | 3.1 | -81.3* | -11.5 | /
Cc1ccc(S(=O)(=O)NCCC(C)C)cc1[N+](=O)[O-] | 16.4 | 8.3 | 2.9 | 53.2* | -5.4
CCOC(=O)c1cc(-c2ccccc2)sc1NC(=O)COC(=O)c1cccc(S(N)(=O)=O)c1 | 6.2 | 55.2* | 0.4 | -11.3 | 7.3
C[C@@H]1CN([C@@H](C)CO)C(=O)Cc2cc(NC(=O)Nc3cccc4ccccc34)ccc2O[C@H]1CN(C)C(=O)NC1CCCCC1 | / | / | / | / | 5.1
CC(=O)Nc1ccc2c(c1)C(=O)N(C)[C@@H]1CC[C@@H](CC(=O)NCC3CC3)O[C@H]1CO2 | / | / | / | / | 70.9*
O=C(C[C@@H]1C[C@H]2c3cc(NC(=O)CC4CC4)ccc3O[C@H]2[C@@H](CO)O1)NCCc1ccccc1 | / | / | / | / | -1.3
O=C(NC(=S)N1CCCCC1)c1csc([N+](=O)[O-])c1 | -10.3 | / | 21.5 | -9.6 | -1.7
CNC[C@H]1Oc2c(N)cccc2C(=O)N([C@@H](C)CO)C[C@H]1C | / | / | / | / | 85.8*
Cc1noc(C)c1S(=O)(=O)N(C)C[C@H]1OCCCC[C@@H](C)Oc2ccc(NC(=O)Nc3ccc(C(F)(F)F)cc3)cc2C(=O)N([C@@H](C)CO)C[C@@H]1C | / | / | / | / | -5.8
O=CC1=C(c2ccccc2)Oc2ccccc2O1 | -2.4 | 3.0 | 30.2 | 81.6* | 1.5
CCNC(=O)C[C@@H]1CC[C@H]2[C@@H](COc3ccc(NC(=O)c4ccc5c(c4)OCO5)cc3C(=O)N2C)O1 | / | / | / | / | 0.4
CC(=O)C1=C(O)C(=O)N(CCc2c[nH]c3ccccc23)C1c1ccccc1 (stereo not given) | 21.2 | -0.3 | 6.8 | -10.4 | -6.6
O=C(COC(=O)c1cc(S(=O)(=O)N2CCOCC2)ccc1O)NCc1ccc2c(c1)OCO2 | -3.4 | 0.4 | / | -12.4 | -1.4
C/C(=N\NC(=O)c1c([N+](=O)[O-])c(C)nn1C)c1ccc(NC(=O)C2CCCC2)cc1 | 12.7 | 64.2* | 27.4 | 12.2 | -6.4
CC(=O)N1[C@@H]2Cn3c(ccc(C4=CCCCC4)c3=O)[C@H]1[C@@H](C(=O)NC1CCCC1)[C@@H]2CO | / | / | / | / | -1.5
CC1(S(=O)(=O)O)CC(=O)c2ccccc2C1=O (stereo not given) | 6.8 | 174.5* | -8.9 | 0.2 | -7.2
CCC(C)n1c(-c2cccs2)nc2nc3ccccc3nc21 (stereo not given) | -8.8 | 68.4* | 20.4 | 5.5 | /
CS(=O)(=O)Nc1ccc2c(c1)[C@H]1C[C@@H](CC(=O)N3CCc4ccccc4C3)O[C@H](CO)[C@H]1O2 | / | / | / | / | 5.8
CC(C)NC(=O)N(C)C[C@H]1Oc2ccc(NC(=O)Nc3ccccc3)cc2CC(=O)N([C@H](C)CO)C[C@@H]1C | / | / | / | / | -1.7
O=C(NCc1ccccc1Cl)c1cc2ccccc2oc1=O | -1.6 | 1.8 | -8.7 | -9.0 | 0.6
COc1ccc(C2(C)NC(=O)N(CC(=O)Nc3ccc4ccccc4c3)C2=O)cc1OC (stereo not given) | 5.6 | -11.7 | / | -15.6 | 2.7
COc1ccc(S(=O)(=O)NCCN2CCOCC2)cc1Br | -1.2 | 11.1 | 19.8 | -21.1 | -1.6
O=C(/C=C/c1ccccc1Cl)c1ccc(O)cc1 | ? | -6.6 | ? | -10.4 | -0.9
COc1ccc(S(=O)(=O)N2C[C@H](O)COC[C@H]3O[C@H](CC(=O)NCCCN(C)C)CC[C@@H]32)cc1 | / | / | / | / | -2.3
Cc1ccc(NC(=O)c2cccc(S(C)(=O)=O)c2)cc1 | 6.5 | 3.3 | -30.1 | 0.4 | 25.5*
Cc1cc(C)nc(N(C#N)Cc2ccc([N+](=O)[O-])cc2)n1 | 7.4 | -0.7 | 22.9 | 49.2* | 0.5

Source: PubChem BioAssay (Broad Institute)
